{"source": "PubChem BioAssay AID504339", "about": "(National Center for Advancing Translational Sciences (NCATS), 2011)", "note": "Screen size: about 390,000 compounds; about 17,000 (4.4%) were called active. Roughly 8% stayed inconclusive and do not appear here. Calls follow the shape of the dose curve; as a rule, active = well fitted inhibition curve with a large enough effect; inconclusive = small, poorly fitted or top-dose-only effect; inactive = no such curve, though single readings can be large or run the other way. The list comes from a sample in which actives are over-represented; it also holds similar structures and randomly drawn compounds. Where a call stands in place of a potency, no number is given. Potency is read from the fitted curve at half-maximal effect.", "data": [{"molecular_target": "Lysine-specific demethylase 4A (Homo sapiens) (UniProt O75164)", "sequence (O75164 whole entry, looked up, the tested form may be a part)": "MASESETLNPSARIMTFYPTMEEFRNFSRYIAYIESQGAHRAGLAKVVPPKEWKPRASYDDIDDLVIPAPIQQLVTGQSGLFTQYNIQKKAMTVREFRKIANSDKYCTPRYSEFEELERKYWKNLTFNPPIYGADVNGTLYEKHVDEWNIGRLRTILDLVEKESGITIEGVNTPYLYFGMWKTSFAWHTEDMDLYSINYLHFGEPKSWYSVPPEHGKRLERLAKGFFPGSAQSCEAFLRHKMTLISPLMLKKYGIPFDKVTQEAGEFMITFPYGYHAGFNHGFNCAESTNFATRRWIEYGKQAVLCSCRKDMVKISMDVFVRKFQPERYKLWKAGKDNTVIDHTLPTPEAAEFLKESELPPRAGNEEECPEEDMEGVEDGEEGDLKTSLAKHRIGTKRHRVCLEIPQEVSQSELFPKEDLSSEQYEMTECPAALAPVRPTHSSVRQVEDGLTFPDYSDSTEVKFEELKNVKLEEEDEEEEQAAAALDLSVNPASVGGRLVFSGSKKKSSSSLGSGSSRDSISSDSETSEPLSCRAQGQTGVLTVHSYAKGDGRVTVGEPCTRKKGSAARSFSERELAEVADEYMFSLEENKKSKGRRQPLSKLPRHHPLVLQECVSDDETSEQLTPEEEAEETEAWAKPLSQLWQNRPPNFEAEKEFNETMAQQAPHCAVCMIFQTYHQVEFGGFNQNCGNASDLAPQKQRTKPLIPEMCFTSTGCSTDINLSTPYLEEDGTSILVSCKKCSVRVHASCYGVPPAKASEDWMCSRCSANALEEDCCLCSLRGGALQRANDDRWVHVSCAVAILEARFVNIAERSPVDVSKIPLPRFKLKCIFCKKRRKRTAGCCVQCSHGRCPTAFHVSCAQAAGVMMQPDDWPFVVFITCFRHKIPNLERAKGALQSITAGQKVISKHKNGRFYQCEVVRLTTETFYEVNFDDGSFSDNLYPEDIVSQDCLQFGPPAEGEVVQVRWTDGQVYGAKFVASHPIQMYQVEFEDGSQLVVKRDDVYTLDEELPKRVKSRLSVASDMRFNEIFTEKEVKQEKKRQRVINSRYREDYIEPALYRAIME", "assay": "qHTS Assay for Inhibitors of JMJD2A-Tudor Domain; also: nearly all actives have a fitted effect of over 50% in size", "settings": "AlphaScreen JMJD2A-Tudor / H3K4me3 peptide binding; series mostly up to 114 µM", "values": [{"smiles": "O=C(O)COc1ccccc1/C=C1\\C(=O)NC(=O)N(CCC2=CCCCC2)C1=O", "Potency": "inactive"}, {"smiles": "CCC1(C)CC(CCNCc2ccc(N(C)C)cc2)(c2ccc(F)cc2)CCO1", "note": "(centres undefined)", "Potency": "44.7 µM (active)"}, {"smiles": "Cc1cc(=O)oc2c(C)c(OCC(=O)N3CCN(Cc4ccc5c(c4)OCO5)CC3)ccc12", "Potency": "inactive"}, {"smiles": "CCC1(CC(C)c2ccccc2)C(=O)NC(=O)NC1=O", "note": "(centres undefined)", "Potency": "inactive"}, {"smiles": "COc1ccc(N2C(=O)/C(=C/c3ccco3)C(=O)NC2=S)cc1", "Potency": "10 µM (active)"}, {"smiles": "COC(=O)C1=C(c2c(C)noc2C)C[C@@H]2CC[C@H]1N2C(=O)NCc1ccc2c(c1)OCO2", "Potency": "inactive"}, {"smiles": "COC(=O)C1=C(c2cc3ccccc3s2)C[C@@H]2CC[C@H]1N2C(=O)NCc1cccc2ccccc12", "Potency": "inactive"}, {"smiles": "O=c1c2ccccc2nc(-c2ccc(Cl)cc2Cl)n1-c1ccncc1", "Potency": "inactive"}, {"smiles": "CSc1ccc(C(=O)C2CCCN(Cc3ccn[nH]3)C2)cc1", "note": "(centres undefined)", "Potency": "inactive"}, {"smiles": "CN(C)C(=O)Oc1cc(OC(=O)N(C)C)cc(C(O)CNC(C)(C)C)c1", "note": "(centres undefined)", "Potency": "inactive"}, {"smiles": "O=C(Cc1ccccc1)N1CCN(C2CCCCCC2)CC1", "Potency": "79.4 µM (active)"}, {"smiles": "CCOP(=S)(OCC)SCOC(=O)NCC(=O)OC", "Potency": "inactive"}, {"smiles": "CO[C@H]1[C@@H](O)[C@@H](C)O[C@H](O[C@H]2[C@H](Oc3cccc4c(O)c5c(=O)oc6ccc(C)c7c(=O)oc(c34)c5c67)O[C@H](C)[C@H](O)[C@@H]2O)[C@@H]1O", "Potency": "inactive"}, {"smiles": "O=C1NC(=O)C(CCOc2ccccc2)(CCc2ccccc2)C(=O)N1", "Potency": "inactive"}, {"smiles": "CCN1CCN(Cc2cc(OC)c3c(c2)OCO3)CC1", "Potency": "inactive"}, {"smiles": "CC(=O)c1c(O)n(C2CCCCCC2)c(=O)[nH]c1=O", "Potency": "inactive"}, {"smiles": "O=C1NC(=O)N(Cc2ccco2)C(=O)/C1=C\\c1cccn1CCOc1ccccc1", "Potency": "inactive"}, {"smiles": "CCOCCc1c(O)[nH]c(=S)[nH]c1=O", "Potency": "79.4 µM (active)"}, {"smiles": "CN(C)CC1Oc2ccccc2OC1(O)c1ccccc1", "note": "(centres undefined)", "Potency": "inactive"}, {"smiles": "CC1C(=O)OC2CCN3CC=C(COC(=O)C(C)(O)C1(C)O)C23", "note": "(centres undefined)", "Potency": "inactive"}, {"smiles": "CC(CC(C#N)(c1ccccc1)c1ccccc1)N1CCCCC1", "note": "(centres undefined)", "Potency": "inactive"}, {"smiles": "Oc1ccc2c3c1OC1[C@H](O)CC[C@@]4(O)[C@@H](C2)N(CC2CC2)CC[C@]314", "note": "(some centres undefined)", "Potency": "inactive"}, {"smiles": "Cc1nnc(NC(=O)c2cccn(Cc3cccc(F)c3)c2=O)s1", "Potency": "inactive"}, {"smiles": "COC(=O)[C@@H]1C(OC(=O)c2ccccc2)CC2CCC1N2C", "note": "(some centres undefined)", "Potency": "inactive"}, {"smiles": "COP(=O)(OC)C(NC(=O)c1ccc(C)cc1)C(Cl)(Cl)Cl", "note": "(centres undefined)", "Potency": "inactive"}, {"smiles": "CCCCCCCCCCCCn1ccc(=N)cc1", "Potency": "inactive"}, {"smiles": "O=C(COC(=O)c1ccccc1)Nc1ccccc1Sc1ccccc1", "Potency": "inactive"}, {"smiles": "O=C(Cc1ccccc1[N+](=O)[O-])N1CCN(Cc2ccc3c(c2)OCO3)CC1", "Potency": "inactive"}, {"smiles": "COc1cc([C@@H]2c3cc4c(cc3[C@H](OC(C)=O)[C@H]3COC(=O)[C@H]23)OCO4)cc(OC)c1OC", "Potency": "inactive"}]}]}
